The campaign covered roughly 310,000 compounds. About 14,000 (4.5%) showed an effect of 50% or more. Effects have a minus sign here. This excerpt belongs to a sample that is enriched for strong results.
Biological target: human ether-à-go-go-related gene (hERG) potassium channel (human, UniProt Q12809)
Assay: primary screen, population patch clamp on CHO cells stably expressing hERG; higher = less effect of the substance
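Also: peak tail current of the secondary pulse compared with the same well before compound.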

Chain of human ether-à-go-go-related gene (hERG) potassium channel (Q12809 whole entry, looked up): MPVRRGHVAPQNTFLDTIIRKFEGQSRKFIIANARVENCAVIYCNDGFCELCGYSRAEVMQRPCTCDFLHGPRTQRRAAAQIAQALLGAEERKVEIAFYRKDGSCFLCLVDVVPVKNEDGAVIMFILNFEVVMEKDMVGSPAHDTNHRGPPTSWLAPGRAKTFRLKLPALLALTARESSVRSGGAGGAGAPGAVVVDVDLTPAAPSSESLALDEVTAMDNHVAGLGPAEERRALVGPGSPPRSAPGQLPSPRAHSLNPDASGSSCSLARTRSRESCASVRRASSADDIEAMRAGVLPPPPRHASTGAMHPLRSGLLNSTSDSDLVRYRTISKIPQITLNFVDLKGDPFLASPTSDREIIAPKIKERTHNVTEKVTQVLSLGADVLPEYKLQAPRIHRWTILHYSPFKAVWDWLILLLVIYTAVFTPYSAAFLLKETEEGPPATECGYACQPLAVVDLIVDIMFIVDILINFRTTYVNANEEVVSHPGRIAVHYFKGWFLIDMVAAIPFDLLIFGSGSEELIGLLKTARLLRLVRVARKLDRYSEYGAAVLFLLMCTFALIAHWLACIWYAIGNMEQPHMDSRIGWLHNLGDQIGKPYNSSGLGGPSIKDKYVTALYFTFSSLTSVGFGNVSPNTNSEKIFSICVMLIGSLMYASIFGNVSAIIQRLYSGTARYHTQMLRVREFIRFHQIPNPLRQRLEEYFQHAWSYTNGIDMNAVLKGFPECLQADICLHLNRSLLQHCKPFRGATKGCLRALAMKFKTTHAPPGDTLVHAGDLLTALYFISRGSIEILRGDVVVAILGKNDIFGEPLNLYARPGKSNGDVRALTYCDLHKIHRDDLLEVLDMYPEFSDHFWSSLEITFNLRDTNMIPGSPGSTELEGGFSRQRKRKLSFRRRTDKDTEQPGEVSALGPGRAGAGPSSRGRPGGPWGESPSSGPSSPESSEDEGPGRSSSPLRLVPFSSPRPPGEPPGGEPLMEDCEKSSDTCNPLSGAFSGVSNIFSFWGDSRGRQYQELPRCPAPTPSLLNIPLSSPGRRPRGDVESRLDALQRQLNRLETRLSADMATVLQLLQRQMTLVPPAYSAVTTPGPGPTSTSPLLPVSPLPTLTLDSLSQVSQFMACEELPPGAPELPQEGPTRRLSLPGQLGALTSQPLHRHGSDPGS

Row | Compound | hERG current change (%, negative = inhibition) at 10uM [%]
1 | Cc1ccc(S(=O)(=O)N2CCN(C(=O)c3ccco3)CC2)c(C)c1 | -7.22
2 | O=C(COc1ccc(NC(=O)c2ccccc2[N+](=O)[O-])cc1)c1ccc(F)cc1 | 2.93
3 | O=C(NCc1n[nH]c(=O)c2ccccc12)C1CC(=O)N(c2ccc(Cl)cc2)C1 (stereo not shown) | -70.7
4 | COc1ccc(Cl)cc1NC(=O)C1CCCN(S(C)(=O)=O)C1 (stereo not shown) | 5.29
5 | COc1ccccc1CNC(=O)c1ccc(-c2ccccc2Cl)o1 | 4.13
6 | COCCn1c(=NC(=O)CSCC(=O)N2CCOCC2)sc2cc(C)ccc21 | -14.8
7 | O=S(=O)(c1ccccc1)N1CCN(C(=S)NCc2ccccc2)CC1 | -50.3
8 | COc1ccccc1NS(=O)(=O)c1ccc(Cl)cc1 | -19.5
9 | CC(C)c1cc(-c2cc(-c3ccccc3)on2)nc(NC2CCCC2)n1 | 6.4
10 | COc1ccc(CCN(C)Cc2c(O)ccc3ccccc23)cc1OC | -74
11 | CC(C)Sc1cc(N2CCOCC2)nc(-c2ccccc2)n1 | 2.76
12 | CN(CC(=O)Nc1ccccc1Br)C(=O)c1cc2c(s1)CCCCC2 | -1.74
13 | Cc1ccc(NC(=O)CSc2nc(=O)n(Cc3ccncc3)c3c2CCC3)c(C)c1 | -26.1
14 | Cc1cc(-n2cnnn2)cc(C)c1S(=O)(=O)NCCOc1ccccc1 | -38.5
15 | CCOC(=O)C(=O)N/N=C/c1ccco1 | 11.3
16 | CN1CCN(C(=S)NCCc2ccccc2)CC1.O=C(O)C(=O)O | -14.5
17 | COc1ccc(CCn2nnnc2C(C(C)C)N2CCN(c3ncccn3)CC2)cc1OC (stereo not shown) | -5.93
18 | CC(=Nc1ccc2c(c1)nc(CO)n2C)C1=C(O)CC(C)(C)CC1=O | 2.09
19 | Cc1nc2c(c(=O)c3ccccc3n2C)c(=O)n1C1CCCCCC1 | -0.582
20 | COc1ccc(C(=O)CCC(=O)N2CCN(c3ccccc3)CC2)cc1 | -9.62
21 | Oc1cccnc1Sc1cccc(C(F)(F)F)c1 | 18.6

Row | Compound | hERG current change (%, negative = inhibition) at 10uM [%]
22 | Cc1cccc(-c2noc(CNC(=O)Nc3ccc(F)cc3)n2)c1 | 8.56
23 | COc1ccc(N2CCN(C(=O)c3cc4c(=O)n(Cc5ccccc5)ccc4nc3C)CC2)cc1 | -55.2
24 | CC1(C)OC(=O)C(=CNc2cccc(C(=O)O)c2)C(=O)O1 | 18.7
25 | Cc1nn(Cc2c(Cl)cccc2Cl)c(C)c1NC(=O)/C=C/c1cnn(C)c1C | 8.85
26 | NC(=O)C1CCN(C(=O)Cc2ccc(-c3ccccc3)cc2)CC1 | 1.65
27 | O=C(CNCc1ccc(Cl)cc1)NCc1ccco1.O=C(O)C(=O)O | -17.3
28 | CCOc1cccc2sc(N(CCCN(C)C)C(=O)c3ccc(S(=O)(=O)N(C)CC4CCCO4)cc3)nc12.Cl (stereo not shown) | -77.4
29 | CC(CN1CCOCC1)OC(=O)c1ccccc1Cl.Cl (stereo not shown) | 12
30 | COC(=O)c1c(C(=O)OC)c(-c2ccc(OC)cc2)n2c1CS(=O)C2 (stereo not shown) | 10.1
31 | COC(=O)c1cc2c(cc1NC(=O)CSCCc1ccccn1)OCO2 | 7.82
32 | COc1cccc(CNC(=O)c2ccc(Cl)c(S(=O)(=O)N3CCOCC3)c2)c1 | -19.5
33 | O=C(Cn1c(=O)c2cccn2c2ccccc21)NCCCN1CCCCC1 | 3.5
34 | O=C(NNC(=O)c1ccccc1F)c1ccc(-n2cncn2)c([N+](=O)[O-])c1 | 7.74
35 | Cc1cc(C)c2nc(SCC(=O)NC(=O)c3cccn3C)cc(C)c2c1 | -2.66
36 | CCN(CC)c1ccc(/C=N/NC(=O)c2ccc3nc[nH]c3c2)cc1 | -22
37 | COCCn1c(SCc2nc3ccccc3c(=O)[nH]2)nnc1-c1ccncc1 | -4.64
38 | CC(=O)Nc1cc(C(=O)N(C)Cc2ccco2)ccc1Sc1ccc(Cl)cc1 | -66.7
39 | Cc1ccc(C(=O)NCCC(=O)Nc2ccccc2C)cc1 | 19.5
40 | CCOC(=O)N1CCN(C(=O)c2ccc3nc4ccc(Cl)cc4c(=O)n3c2)CC1 | -45.9
41 | CC(=O)N1CCC(=NNc2ncc(C(F)(F)F)cc2Cl)CC1 | 2.73
42 | Cc1ccc(C2(c3noc(CN4CCC(c5ccncc5)CC4)n3)CCCC2)cc1 | -55.5

Row | Compound | hERG current change (%, negative = inhibition) at 10uM [%]
43 | O=[N+]([O-])c1ccc(-c2ccc(/C=N/O)o2)cc1 | 8.69
44 | Cc1ccc(CCNC(=O)C(C)n2nc(C)c3c(C)n(-c4ccccc4)nc3c2=O)cc1 (stereo not shown) | -36.3
45 | Cc1nc2c3ccccc3nc(NNC(=O)CCC(=O)N3CCN(c4ccccc4)CC3)n2n1 | -28.5
46 | Cc1ccc(N(Cc2ccccc2)C(=O)c2cccc(S(=O)(=O)N3CCOCC3)c2)cc1 | -74.5
47 | O=C(c1ccc([N+](=O)[O-])s1)N1CCN(c2ccccn2)CC1 | -20.4
48 | Cc1sc2ncnc(N3CCC(C(=O)NNC(=O)c4ccc(Cl)cc4)CC3)c2c1C | -11.2
49 | COC(=O)C1CN(C(=O)C(C)Oc2ccccc2F)c2ccccc2O1 (stereo not shown) | 15.6
50 | O=C(COc1ccc(Cl)cc1)N1CCN(C(=O)c2cccc(F)c2)CC1 | -58.5
51 | COc1ccccc1CC(=O)Nc1ccc(O)cc1C(=O)O | 0.828
52 | CCOC(=O)C1CCCCN1C(=O)CCc1c(C)nc2cc(-c3ccccc3)nn2c1C (stereo not shown) | -64.4
53 | Cc1cccc(Nc2sc(C(=O)c3cc4cc(Cl)ccc4o3)c(N)c2C#N)c1 | -2.78
54 | COc1ccc(-c2nc(CN3CCCC(C(=O)NC4CCCC4)C3)c(C)o2)cc1 (stereo not shown) | -64.4
55 | CC1CCCC(C)N1NC(=S)Nc1ccc(OC(F)F)cc1 (stereo not shown) | -68.3
56 | Cc1ccc(C(=O)NNC(=O)C2CCN(c3nc(C)cc(C)n3)CC2)cc1 | 4.83
57 | CC[n+]1c(/C=C/c2ccc(N(C)C)cc2)ccc2ccccc21.[I-] | -72.9
58 | CCCNC(=O)c1ccc(CNc2c(N3CCC(C(=O)OCC)CC3)c(=O)c2=O)cc1 | 3.8
59 | CCOc1ccc(N2CC(C(=O)OCC(=O)c3ccc(OC)cc3)CC2=O)cc1 (stereo not shown) | -56
60 | CCN1CCCC1CNCc1cccc(OC)c1OCc1ccc(F)cc1.Cl (stereo not shown) | -69.5
61 | CC(=O)c1c(C(C)=O)c(C)n(Cc2ccc3c(c2)OCO3)c1C | -9.41

From article PMC4336329 (PLoS ONE, 2015)
